# Assay results taken from the OligoGym collection.
# Target: SASH1
# Assay: pooled miR-30 sensor sort-seq; sequence = guide strand
# Details: shRNA
# Further: reference of the scale not given here.
row,Sequence,sensor-assay potency score (higher = more potent)
1,TAATGTACAATAACTCTTGAGT,-0.698
2,TAGATGAACTTGAACGTGCCGA,0.105
3,TTCAGGTACAATCTGAGGGGGC,-0.224
4,TTGAGCTTGAGTGAGTCTGTGT,0.495
5,TAACCTCTTAAACTTCACCGAC,-0.612
6,TTGACCATCATCATTAGCTGAA,0.388
7,TTTTAGGTTAATCCGATCCAGG,-1.32
8,TAGCTTTCCGAGTCTTGCCGTT,-0.384
9,TTTCGTAGCATCCTGAGTCTCG,0.799
10,TAACTCTTGAGTCTGTTACTTT,-0.488
11,TAGTTGTCAATTTCTGAGGTTC,-0.0207

# Target: SASH3
# Assay: as above
# Details: shRNA
row,Sequence,sensor-assay potency score (higher = more potent)
1,TTGGCAAAATCCTTGAAGCTGC,-0.67
2,TAGCTTTTACCAAAGTTCCTGG,-0.621
3,TTCTGGAATGTTATCATCCAGA,-1.05
4,TAGTCCAGCAGCAGCTCGGCGG,-1.4
5,TTTTAGACTGACCTGAAACATT,-1.36
6,TTGAGCAGGAGGGTGGATGTGT,-0.276
7,TGACCATCTGTAATCAGCCTTG,-0.932
8,TAGGGTTTTTAGACTGACCTGA,0.692
9,TTGACCATCTGTAATCAGCCTT,0.123
10,TGATCTGGATCACATCTCCTTT,-1.14
11,TTGAAGTCTTCCAGTGTCTGGT,0.225
12,ATCATCTTGCCCATCTTCCTGT,-0.431

# Target: SC5DL
# Assay: as above
# Details: shRNA
row,Sequence,sensor-assay potency score (higher = more potent)
1,TATCATTATCATACCAACGTTG,-0.725
2,TATATGGTAAGGTAGACTCTGA,-0.406
3,TTATTAAGCACAATGATTCTTA,-0.0651
4,AAGACTAATAGCTTGTCGGAAG,-1
5,TTGAATGAGCCGCCAATCCTAT,-0.95
6,TTACTATGTATCTTGACTGTAT,0.237
7,TTTCATTAATGCATGATCGAAG,-0.355
8,TTAACCAAGATGTACAGACTTA,-0.113
9,TAAAAAAATAGTAATCTGCAAC,-0.802
10,TAAACTTAATCTCTCGACGGAC,-0.573
11,TTGAAGAATTAACCATTCCTGA,-0.422
12,TTTACTATGTATCTTGACTGTA,-0.0112

# Target: SCAF4
# Assay: as above
# Details: shRNA
row,Sequence,sensor-assay potency score (higher = more potent)
1,TCTACCTGAATTGAACTGCTGC,0.449
2,TAGTACTGCAAACACTTGCAGT,-0.842
3,TACTATTTGAACTACATGCTTA,0.0032
4,TAACATTTTCTGCTACTGGGGC,-0.447
5,TTGTCTGAAACAGCTGAGCCAC,-1.31
